The nature of experiment [1]: AP1 Signaling Pathway (AID 357).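 Note: ME-180 reporter cells stimulated with EGF at its EC50 level; % is set by controls: 0 for no effect and ±100 for the full control effect.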 Put shortly:
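A ratiometric CCF4 readout (405 nm excitation; 460 and 530 nm emission) quantified AP-1-driven beta-lactamase in ME-180 cells after 5 h with compound and EC50 EGF; AC50 values were derived for activators and inhibitors.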

The target of experiment [2] is Cytochrome P450 1A2 (Homo sapiens) (UniProt P05177). Description: p450-cyp1a2 (AID 410; calls by dose curve; note: potency is the fitted concentration of half-maximal effect;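 for activity change, negative = inhibition: -100% = full effect of reference inhibitor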). A digest of the protocol: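 O-Demethylation of luciferin 6' methyl ether by human CYP1A2 is monitored as luciferase luminescence. Substrate sits at Km (100uM); enzyme is 20nM. Values are scaled to 57 uM furafylline as maximal inhibition.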
Experiment [3] in a line: NFAT Signaling Pathway (AID 444).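 Note: carbachol stimulus at about its EC50 of 1 µM final; % is set by controls: 0 for no effect and ±100 for the full control effect.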 The settings on record: Jurkat NFAT-bla M1, carbachol, beta-lactamase ratio, 5 h. A digest of the protocol: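 Jurkat cells with NFAT-driven β-lactamase reporter and co-expressed M1 receptor, stimulated with carbachol (final 1 uM, ~EC50), compound titration, 5 h at 37 °C. CCF4 loaded 1 h at RT; 460/530 nm ratio gave %activity and AC50.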

Experiment [4] in a line: Stat Signaling Pathway (AID 446).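 Note: ME-180 cervical cancer cells given 40 pM IL-6 alongside compound; SIE-controlled beta-lactamase reporter measured as 460/530 nm FRET emission ratio; % is set by controls: 0 for no effect and ±100 for the full control effect.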 Put shortly:
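Compound effects on IL-6-induced STAT reporter activity were measured in ME-180 cells. After overnight culture, cells were co-treated with 40 pM IL-6 for 5 hrs before beta-lactamase substrate loading at room temperature.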

In experiment [5] the target is Glucocorticoid receptor (Homo sapiens) (UniProt P04150). Description: GR-GFP Redistribution (AID 450;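 active = compounds whose dose series gives a full or clear partial fitted curve of increased nuclear translocation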; note: potency is the fitted concentration of half-maximal effect). The settings on record: U2OS GR-GFP nuclear translocation, laser cytometry, 2 h.
Experiment [6] has the same target. Kind of experiment: GR-EFC Redistribution (AID 451; calls by dose curve; note: potency is the fitted concentration of half-maximal effect). Conditions: CHO-K1 GR-EFC translocation, beta-gal luminescence, 2 h. Put shortly:
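CHO-K1 cells expressing nuclear EA and GR-ED fragments of b-gal; compounds titrated up to 46 uM final, 2 h at 37 C. GR nuclear translocation read as complemented b-gal luminescence after 1 h RT detection.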

In experiment [7] the target is Mitogen-activated protein kinase 10 (Mus musculus) (UniProt Q61831). Kind of experiment: JNK3 AlphaScreen Assay (AID 530).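 Note: kinase came from lysate of stimulated human HepG2 cells; signal reports phosphorylation of biotinylated GST-cJun 1-79 at Ser73 with 10 µM ATP; % is set by controls: 0 for no effect and ±100 for the full control effect.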 Put shortly: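 Activity was read by AlphaScreen after JNK3-containing HepG2 lysate (cytokine pre-activated) phosphorylated biotinylated GST-cJun with 10 uM ATP at room temperature. Phospho-Ser73 cJun antibody with Protein-A acceptor beads provided detection.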
(In general: Alpha assays give light when donor and acceptor beads are brought close together.)

Experiment [8] has as its target 3',5'-cyclic-AMP phosphodiesterase 4B (Homo sapiens) (UniProt Q07343). Description: qHTS Assay for Inhibitors of PDE-IV (AID 607; active = well fitted activation curve with a large enough effect in the main read-out, with a control signal flat, not every such curve was filed as active; note: % of control where 0% means no effect). Put shortly:
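ACTOne HEK293 cells carry a modified cAMP-gated CNG channel and express endogenous PDE4; plated 1000 cells/well, compounds up to 22.9 uM final. Membrane-potential dye fluorescence (ex 535/em 590) was read; parental cells received 10 uM forskolin + 100 uM RO 20-1724.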
Background: qHTS replaces the single test concentration by a dilution series.

The nature of experiment [9]: Cell Viability - BJ (AID 421; calls by dose curve;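 note: potency is the fitted concentration of half-maximal effect; cells exposed to compound for 40 hours at 37 °C before readout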). Conditions: BJ fibroblast viability, qHTS. Put shortly: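 Luminescent ATP signal (CellTiter-Glo, 20 min at room temperature) served as the read-out of viable BJ cells after 40 hours of compound treatment. Responses were scaled between DMSO and 100 uM tamoxifen, and AC50 values were obtained by Hill modeling.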
Experiment [10] can be described thus: Cell Viability - Jurkat (AID 426;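 active = dose-dependent loss of cell ATP signal giving a full or clear fitted curve, ranked by lower potency value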;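 note: potency is the fitted concentration of half-maximal effect; cells exposed to compound for 40 hours at 37 °C before ATP read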). The settings on record: qHTS. Put shortly: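 Cells of the human T-cell leukemia line Jurkat (E6-1) are seeded at 5000 per well, treated with compound across a concentration range for 40 hours at 37 °C, then lysed with CellTiter-Glo; luminescence reports ATP.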
Experiment [11] in a line: Cell Viability - Hek293 (AID 427;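 active = compounds whose dose-response curve shows a full or clear partial loss of cell viability, called from curve shape rather than a numeric limit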;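 note: potency is the fitted concentration of half-maximal effect; cells exposed to compound for 40 hours at 37 °C before reading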). Conditions: qHTS. Put shortly:
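Luminescent ATP read-out (CellTiter-Glo, 20 min RT) after 40 hr compound exposure at 37 °C in complete medium. Signal normalized to DMSO (basal) and 100 uM tamoxifen (100% inhibition); concentration-response fitted with the standard Hill equation to give AC50.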

Experiment [12] is described as follows: Cell Viability - HepG2 (AID 433; calls by dose curve;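 note: potency is the fitted concentration of half-maximal effect; potency for ATP loss meaning cytotoxicity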). The settings on record: qHTS. Put shortly:
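Read-out is luciferase-based quantitation of cellular ATP as a measure of viable HepG2 cells after 40 h treatment at 37 °C. Signal decrease is scaled between DMSO-only and 100 uM tamoxifen controls, with AC50 fitted by the Hill equation.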

The nature of experiment [13]: Cell Viability - MRC5 (AID 434; calls by dose curve;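 note: potency is the fitted concentration of half-maximal effect; potency reflects cytotoxicity seen as loss of intracellular ATP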). The settings on record: MRC5 lung fibroblast viability, qHTS. Put shortly: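 ATP luminescence read-out (CellTiter-Glo, 20 min RT) after 40 hr, 37 °C compound exposure of 1500 MRC5 cells/well. Data normalized to DMSO (basal) and 100 uM tamoxifen (100% inhibition); AC50 from standard Hill equation.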
Experiment [14] in a line: Cell Viability - SK-N-SH (AID 435; calls by dose curve;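 note: potency is the fitted concentration of half-maximal effect; compound exposure lasted 40 h at 37 °C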). The settings on record: SK-N-SH neuroblastoma cell viability qHTS. A digest of the protocol: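 Luminescent ATP signal served as the viability read-out after 40 hours of compound treatment of human neuroblastoma SK-N-SH cells. Concentration-response data, scaled between DMSO and 100 uM tamoxifen, gave AC50 values by standard Hill modeling.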

Experiment [15] can be described thus: Cell Viability - N2a (AID 540; active = well fitted curve in the direction sought with a large enough effect; an effect the other way counts as inactive or inconclusive;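 note: cells exposed to compound for 40 h at 37 °C; plate controls were DMSO alone for no effect and tamoxifen control for full effect; nearly all actives have a fitted effect of over 45% in size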). The settings on record: N2a mouse neuroblastoma cell viability; activity change, negative = cytotoxicity: at 92.2 µM (top of the series). Put shortly: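 Cytotoxicity was scored as loss of cellular ATP in N2a cells, a mouse neuroblastoma line. Compounds are applied in a qHTS concentration series for 40 hr at 37 °C.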
Experiment [16] can be described thus: Cell Viability - NIH 3T3 (AID 541; active = well fitted curve in the direction sought with a large enough effect; an effect the other way counts as inactive or inconclusive;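 note: plate controls were DMSO alone for no effect and tamoxifen positive control for full effect; nearly all actives have a fitted effect of over 25% in size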). The settings on record: NIH 3T3 cell viability, qHTS; activity change, negative = cytotoxicity: at 92.2 µM (top of the series). Put shortly: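 Cells seeded at 1000/well, rested 5 hr at 37 °C, then dosed and incubated 40 hr at 37 °C. CellTiter-Glo added, 20 min room temperature, luminescence read. AC50 by Hill fit.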
Experiment [17] is described as follows: Cell Viability - HUV-EC-C (AID 542; active = well fitted curve in the direction sought with a large enough effect; an effect the other way counts as inactive or inconclusive; note: % is set by controls: 0 for no effect and ±100 for the full control effect; nearly all actives have a fitted effect of over 35% in size). Put shortly: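 Cells were seeded at 1000 per well and incubated 5 hr at 37 °C before compound addition. After 40 hr at 37 °C, CellTiter-Glo reagent was added for 20 min and luminescence read. AC50 values came from Hill-equation modelling.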
The nature of experiment [18]: Cell Viability - SH-SY5Y (AID 544; active = well fitted curve in the direction sought with a large enough effect; an effect the other way counts as inactive or inconclusive;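 note: 0% = DMSO alone and -100% = 100 µM tamoxifen; nearly all actives have a fitted effect of over 55% in size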). The settings on record: SH-SY5Y neuroblastoma cell viability; viability change, negative = cytotoxic: at 92.2 µM (top of the series). Put shortly:
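Cells were plated at 1500 per well and allowed 5 hr at 37 °C. Compounds were added across a concentration range and incubated 40 hr at 37 °C. CellTiter-Glo was added for 20 min at room temperature before luminescence reading.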

Experiment [19] can be described thus: Cell Viability - Mesenchymal (AID 546; active = well fitted curve in the direction sought with a large enough effect; an effect the other way counts as inactive or inconclusive;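 note: cells exposed to compound for 40 hours before reading; 0% = DMSO only and -100% = 100 µM tamoxifen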). Put shortly:
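Human renal mesenchymal cells (glomerulus-derived), 1000 cells/well, 5 hr 37 °C pre-incubation; compound 40 hr, 37 °C; CellTiter-Glo, 20 min RT; luminescence; AC50 via Hill equation.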

Experiment [20] deals with Lysosomal acid glucosylceramidase (Homo sapiens) (UniProt P04062). Kind of experiment: Glucocerebrosidase-p2 (AID 348; in the data active = potency below about 10 µM; note: potency is the fitted concentration of half-maximal effect). Conditions: purified GBA, blue fluorogenic substrate, 40 min. Put shortly:
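Normal human glucocerebrosidase (0.2 nM) with blue fluorogenic substrate (80 uM final) in citrate/phosphate pH 5.9 with 10mM sodium taurocholate, 0.01% tween-20; 40 min RT, NaOH/glycine stop; fluorescence Ex 365/Em 440; AC50 from a titration from 0.6 nM upwards.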

Values joined by “and” are separate entries in the source; they are usually repeats but may differ in a detail not shown here. Equal values may be shown once. Inconclusive results are not listed. A structure can be active in one record and inactive in another. Active and inactive are the calls of the source. Unless noted, calls come from the whole dose curve; as a rule, active = well fitted curve in either direction with a large enough effect (not every such curve was filed as active); inconclusive = small, poorly fitted or top-dose-only effect, or another doubt; inactive = flat fitted curve, though single readings scatter.

Glucocorticoid receptor (Homo sapiens), sequence (P04150 whole entry, looked up): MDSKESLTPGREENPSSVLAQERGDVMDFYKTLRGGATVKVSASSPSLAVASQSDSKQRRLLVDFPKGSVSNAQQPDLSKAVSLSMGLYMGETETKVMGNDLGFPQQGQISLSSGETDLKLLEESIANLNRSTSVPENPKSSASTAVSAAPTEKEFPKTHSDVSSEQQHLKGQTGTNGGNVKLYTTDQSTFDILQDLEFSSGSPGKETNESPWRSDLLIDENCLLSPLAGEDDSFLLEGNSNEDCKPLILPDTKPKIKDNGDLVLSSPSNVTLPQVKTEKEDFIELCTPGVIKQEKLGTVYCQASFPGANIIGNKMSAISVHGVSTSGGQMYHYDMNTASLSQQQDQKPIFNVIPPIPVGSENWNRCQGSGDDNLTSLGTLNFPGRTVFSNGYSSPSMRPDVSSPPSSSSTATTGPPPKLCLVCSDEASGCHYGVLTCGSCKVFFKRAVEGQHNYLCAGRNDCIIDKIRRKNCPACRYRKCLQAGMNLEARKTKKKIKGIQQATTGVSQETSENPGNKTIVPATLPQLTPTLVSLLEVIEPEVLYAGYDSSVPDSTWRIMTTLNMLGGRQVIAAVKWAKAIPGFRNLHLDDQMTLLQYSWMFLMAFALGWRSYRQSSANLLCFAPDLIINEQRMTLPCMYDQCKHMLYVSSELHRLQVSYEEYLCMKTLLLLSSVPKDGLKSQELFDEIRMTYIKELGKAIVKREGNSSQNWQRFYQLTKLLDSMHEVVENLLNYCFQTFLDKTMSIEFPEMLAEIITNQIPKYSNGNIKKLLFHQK
3',5'-cyclic-AMP phosphodiesterase 4B (Homo sapiens), sequence (Q07343 whole entry, looked up): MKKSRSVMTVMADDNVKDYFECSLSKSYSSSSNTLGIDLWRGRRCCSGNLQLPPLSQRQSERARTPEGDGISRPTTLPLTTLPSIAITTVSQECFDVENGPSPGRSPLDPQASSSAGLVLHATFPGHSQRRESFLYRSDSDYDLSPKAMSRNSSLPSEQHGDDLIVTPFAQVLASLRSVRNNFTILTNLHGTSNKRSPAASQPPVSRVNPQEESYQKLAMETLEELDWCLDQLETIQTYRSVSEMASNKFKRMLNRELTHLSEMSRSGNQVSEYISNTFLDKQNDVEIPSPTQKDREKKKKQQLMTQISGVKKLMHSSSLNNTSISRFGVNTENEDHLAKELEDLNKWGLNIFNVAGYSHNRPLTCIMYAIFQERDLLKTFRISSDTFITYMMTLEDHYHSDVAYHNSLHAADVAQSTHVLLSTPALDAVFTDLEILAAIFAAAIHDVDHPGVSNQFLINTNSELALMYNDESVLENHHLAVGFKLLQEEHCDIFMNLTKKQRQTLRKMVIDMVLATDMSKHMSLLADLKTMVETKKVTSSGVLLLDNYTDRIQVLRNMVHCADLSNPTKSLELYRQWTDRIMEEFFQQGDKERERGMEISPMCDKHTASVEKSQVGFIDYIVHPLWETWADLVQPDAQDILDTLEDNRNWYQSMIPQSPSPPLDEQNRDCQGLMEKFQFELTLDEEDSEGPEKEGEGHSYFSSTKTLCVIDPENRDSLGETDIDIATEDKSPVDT
Cytochrome P450 1A2 (Homo sapiens), sequence (P05177 whole entry, looked up): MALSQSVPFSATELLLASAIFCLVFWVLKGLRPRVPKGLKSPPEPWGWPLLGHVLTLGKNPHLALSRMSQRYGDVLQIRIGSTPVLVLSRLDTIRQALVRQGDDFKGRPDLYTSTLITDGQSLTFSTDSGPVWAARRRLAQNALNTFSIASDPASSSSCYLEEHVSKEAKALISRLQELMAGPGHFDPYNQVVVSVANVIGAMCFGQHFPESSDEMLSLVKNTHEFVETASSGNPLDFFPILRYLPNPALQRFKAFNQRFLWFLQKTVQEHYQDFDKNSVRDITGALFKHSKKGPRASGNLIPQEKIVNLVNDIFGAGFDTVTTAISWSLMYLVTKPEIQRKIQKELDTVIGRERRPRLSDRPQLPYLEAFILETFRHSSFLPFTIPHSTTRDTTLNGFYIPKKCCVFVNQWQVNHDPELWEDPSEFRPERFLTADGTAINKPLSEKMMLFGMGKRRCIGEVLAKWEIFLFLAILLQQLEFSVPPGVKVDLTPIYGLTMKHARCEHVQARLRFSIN
Lysosomal acid glucosylceramidase (Homo sapiens), sequence (P04062 whole entry, looked up): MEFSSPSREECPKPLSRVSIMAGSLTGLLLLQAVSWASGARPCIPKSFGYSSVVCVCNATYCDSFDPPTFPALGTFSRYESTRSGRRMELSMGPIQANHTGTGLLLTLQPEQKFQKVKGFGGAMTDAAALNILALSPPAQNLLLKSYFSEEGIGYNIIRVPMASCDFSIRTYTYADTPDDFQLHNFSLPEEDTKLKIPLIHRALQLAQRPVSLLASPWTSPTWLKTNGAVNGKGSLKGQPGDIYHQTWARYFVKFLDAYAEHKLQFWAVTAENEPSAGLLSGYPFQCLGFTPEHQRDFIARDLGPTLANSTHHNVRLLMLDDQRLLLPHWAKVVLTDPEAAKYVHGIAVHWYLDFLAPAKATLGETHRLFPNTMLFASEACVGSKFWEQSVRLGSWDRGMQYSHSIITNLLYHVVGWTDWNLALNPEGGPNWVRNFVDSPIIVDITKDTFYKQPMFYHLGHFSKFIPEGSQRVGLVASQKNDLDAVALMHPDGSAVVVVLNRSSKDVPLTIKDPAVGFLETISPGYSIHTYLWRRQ

For the compound `Nc1nc2c(ncn2COC(CO)CO)c(=O)[nH]1`, the compound was classed as inactive in [1], in experiment [4] and in experiment [7]. Also, the Potency entry in experiment [2] and in experiment [8] was “inactive” throughout. The activity change, negative = inhibition in [3] (at 17.2 µM (top of the series)) is 3.07% (inactive); in experiment [3] (at 38 µM (top of the series)), -0.352% (inactive). Also, the Potency in experiment [5] is > 46 µM (inactive) and > 20.6 µM (inactive); in experiment [6], > 46 µM (inactive) and > 20.6 µM (inactive).

As to `Cn1cnc2c1c(=O)[nH]c(=O)n2C`, the compound was classed as inactive in experiment [1], in experiment [4] and in experiment [7]. In addition, the activity change, negative = inhibition in [3] (at 17.2 µM (top of the series)) is -1.3% (inactive) and 20% (inactive); in experiment [3] (at 38 µM (top of the series)), 4.74% (inactive). The Potency in [5] was > 46 µM (inactive) and > 20.6 µM (inactive); in experiment [6], > 46 µM (inactive) and > 20.6 µM (inactive). In experiment [8], the Potency result is “inactive”.

Consider `Cc1cn([C@H]2C[C@H](N=[N+]=[N-])[C@@H](CO)O2)c(=O)[nH]c1=O`, for which the outcome in experiment [1], in experiment [4], in [7], in experiment [17] and in experiment [19] was inactive. Also, the Potency in [9], in [10], in experiment [11], in experiment [12], in experiment [13] and in experiment [14] was > 92 µM (inactive) each time. Moreover, in experiment [5], the Potency is > 20.6 µM (inactive). Also, in experiment [3] (at 17.2 µM (top of the series)), the activity change, negative = inhibition was 15.9% (inactive). Also, the activity change, negative = cytotoxicity in experiment [15] was -7.33% (inactive). The Potency entry in experiment [16] and in experiment [18] was “inactive” each time.

On to `COc1ccc(CCN(C)CCCC(C#N)(c2ccc(OC)c(OC)c2)C(C)C)cc1OC` (stereo not drawn), for which the compound was classed as inactive in [1], in experiment [4], in experiment [7], in experiment [17] and in experiment [19]. In addition, the Potency in experiment [9], in experiment [11], in experiment [13] and in experiment [14] was > 92 µM (inactive) each time. The activity change, negative = cytotoxicity in [15] is -16.5% (inactive). The Potency entry in [18] is “inactive”.

On to `Cn1c(=O)c2[nH]cnc2n(C)c1=O`, for which the compound was classed as inactive in [1], in experiment [4], in experiment [7], in experiment [17] and in experiment [19]. Besides, the Potency entry in experiment [2], in [16], in [18] and in experiment [8] was “inactive” throughout. Moreover, the Potency in experiment [9], in experiment [10], in experiment [11], in experiment [12], in experiment [13] and in experiment [14] was > 92 µM (inactive) throughout. The activity change, negative = inhibition in [3] (at 17.2 µM (top of the series)) is -8.18% (inactive) and -8.96% (inactive) and 7.57% (inactive); in experiment [3] (at 38 µM (top of the series)) it was 8.38% (inactive). The activity change, negative = cytotoxicity in [15] is 8.85% (inactive).

Take `CN(C)c1nc(N(C)C)nc(N(C)C)n1`: the compound was called inactive in [1], in [4] and in experiment [7]. Besides, the activity change, negative = inhibition in experiment [3] (at 17.2 µM (top of the series)) was 2.19% (inactive) and 4.9% (inactive); in [3] (at 38 µM (top of the series)), 6.06% (inactive). The Potency in experiment [5] is > 46 µM (inactive) and > 20.6 µM (inactive); in experiment [6], > 46 µM (inactive) and > 20.6 µM (inactive). For the same compound, the Potency result in experiment [8] was “inactive”.

Turning to `CN(C)CCC=C1c2ccccc2C=Cc2ccccc21`, the Potency is > 11.4 µM (inactive) in [20]; “inactive and 12.6 µM (active)” in experiment [2]; > 46 µM (inactive) and > 20.6 µM (inactive) in [5]; > 46 µM (inactive) and > 20.6 µM (inactive) and > 9.22 µM (inactive) in experiment [6]. Moreover, the activity change, negative = inhibition in experiment [3] (at 7.69 µM (top of the series)) is -78.7% (active). Further, the compound was classed as inactive in experiment [4] and in experiment [7]. In experiment [8], the Potency result was “inactive”.

As for `Nc1ccn([C@H]2CC[C@@H](CO)O2)c(=O)n1`, the Potency in [9], in experiment [10], in experiment [11], in [12], in [13] and in [14] was > 92 µM (inactive) in each case. The compound was called inactive in experiment [7], in [17] and in experiment [19]. In addition, the activity change, negative = cytotoxicity in experiment [15] is -5.12% (inactive). Further, the Potency result in experiment [16] and in [18] was “inactive” in each case.

As to `OCCN(CCO)c1nc(N2CCCCC2)c2nc(N(CCO)CCO)nc(N3CCCCC3)c2n1`, the activity change, negative = inhibition in experiment [3] (at 17.2 µM (top of the series)) was 7.02% (inactive) and -24.7% (inactive); in experiment [3] (at 38 µM (top of the series)), -0.6% (inactive). Further, the outcome in experiment [4] and in [7] was inactive. In experiment [8], the Potency result was “inactive”.

As to `CC(C)NCC(O)COc1ccc(CCOCC2CC2)cc1` (stereo not drawn), the result in [1] and in experiment [4] was inactive. The Potency in experiment [5] was > 20.6 µM (inactive).
